# Inconclusive results are not listed. Activity calls are given as the source filed them. Calls follow the shape of the dose curve; as a rule, active = well fitted inhibition curve with a large enough effect; inconclusive = small, poorly fitted or top-dose-only effect; inactive = no such curve, though single readings can be large or run the other way.
# Test: qHTS to identify inhibitors of the type 1 interferon - major histocompatibility complex class I in skeletal muscle: Secondary screen by immunofluorescence; also: nearly all actives have a fitted effect of over 70% in size
# Details: C25cl48 myoblasts, IFN-b induced HLA-ABC immunofluorescence, 24 h; series mostly up to 49.8 µM
# How it was run: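 Immortalized human myoblasts C25cl48 were stimulated with 4.0 ng/ml IFN-beta and exposed to an 11-point 1:3 compound titration, top 50 uM, for 24 h at 37 C. They were then fixed and immunostained for HLA-ABC, and quantified by laser scanning cytometry.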
# Potency is read from the fitted curve at half-maximal effect.
row,Structure (SMILES),Potency
1,COc1ccc(-c2ccc3ncc4c(c3c2)n(-c2ccc(N3CCNCC3)c(C(F)(F)F)c2)c(=O)n4C)cn1,258 nM (active)
2,COc1cc2c(cc1-c1c(C)noc1C)ncc1[nH]c(=O)n([C@H](C)c3ccccn3)c12,4080 nM (active)
3,CN(c1ncccc1CNc1nc(Nc2ccc3c(c2)CC(=O)N3)ncc1C(F)(F)F)S(C)(=O)=O,5760 nM (active)
4,Cc1cnc(Nc2ccc(N3CCN(C)CC3)cc2)nc1Nc1cccc(S(=O)(=O)NC(C)(C)C)c1,3640 nM (active)
5,CC(=O)c1ccc2c(c1)c1cc(C(C)=O)ccc1n2CCNC(C)C,647 nM (active)
6,Cc1ccc([N+](=O)[O-])cc1S(=O)(=O)N(C)/N=C/c1cnc2ccc(Br)cn12,162 nM (active)
7,O=C(NC1CCNCC1)c1[nH]ncc1NC(=O)c1c(Cl)cccc1Cl,258 nM (active)
8,C[C@H]1C[C@@H]2[C@H]([C@@H](O)C[C@@]3(C)[C@H]2CC[C@]3(O)C(=O)CO)[C@@]2(C)C=CC(=O)C=C12,inactive
9,Cc1ncc(-c2ccnc(Nc3ccc(S(C)(=O)=O)cc3)n2)n1C(C)C,914 nM (active)
10,Cc1cc(Nc2cc(NC(=O)c3c(Cl)cccc3Cl)ccn2)nc(N)n1,2050 nM (active)
11,CC(C)c1cnn2c(NCc3ccccc3)cc(N[C@@H](CO)[C@H](O)CO)nc12,914 nM (active)
12,NC(=O)Nc1sc(-c2ccc(F)cc2)cc1C(N)=O,1450 nM (active)
13,CS[C@H]1SC[C@@H]2C(=O)N(C)[C@H](C(C)C)C(=O)OC[C@H](NC(=O)c3cnc4ccccc4n3)C(=O)N[C@H](C)C(=O)N(C)[C@H]1C(=O)N(C)[C@H](C(C)C)C(=O)OC[C@H](NC(=O)c1cnc3ccccc3n1)C(=O)N[C@H](C)C(=O)N2C,4.1 nM (active)
14,Cc1[nH]c2ccccc2c1CCNCc1ccc(/C=C/C(=O)NO)cc1,22.9 nM (active)
15,Cc1ccc(NC(=O)NCc2ccc3c(c2)CN(C2CCC(=O)NC2=O)C3=O)cc1Cl (stereo unspecified),8.1 nM (active)
16,CCc1cc(C(N)=O)ccc1-n1nc(C(C)C)c2c(-n3cnc(-c4cnn(C)c4)c3)ccnc21,258 nM (active)
17,CC1(COc2ccc3c(c2)ncn3-c2ccc3cccc(N4CCC(N)CC4)c3n2)COC1,5140 nM (active)
18,CCc1c(-c2ccccc2C)nc2c(C#N)c[nH]n2c1=O,inactive

row,Structure (SMILES),Potency
1,COC(=O)Nc1nc2ccc(C(=O)c3ccc(F)cc3)cc2[nH]1,inactive
2,Cc1[nH]nc2ccc(-c3cncc(OC[C@@H](N)Cc4ccccc4)c3)cc12,726 nM (active)
3,O=c1[nH]c2cc(Cl)ccc2c(O)c1-c1ccc(Oc2ccccc2)cc1,inactive
4,CC(C)(C)CC(=O)OCC(=O)[C@@]1(O)CC[C@H]2[C@@H]3CCC4=CC(=O)C=C[C@]4(C)[C@H]3[C@@H](O)C[C@@]21C,inactive
5,COc1ccc(F)c(F)c1C(=O)c1cnc(NC2CCN(S(C)(=O)=O)CC2)nc1N,914 nM (active)
6,CS(=O)(=O)N1CCC(NC(=O)c2[nH]ncc2NC(=O)c2c(Cl)cccc2Cl)CC1,1450 nM (active)
7,O=C(Nc1cn[nH]c1-c1nc2ccc(CN3CCOCC3)cc2[nH]1)NC1CC1,2890 nM (active)
8,CO[C@@H]1[C@@H](O)[C@H](O)[C@@H](n2c3c(Cl)cccc3c3c4c(c5c6cccc(Cl)c6[nH]c5c32)C(=O)NC4=O)O[C@H]1CO,inactive
9,Cc1ccc(C(N)=O)cc1Nc1nccc(-c2cn(C(C)C)c3cnccc23)n1,3330 nM (active)
10,CCCCc1nc2cc(/C=C/C(=O)NO)ccc2n1CCN(CC)CC,364 nM (active)
11,COc1cccc2c1C(=O)c1c(O)c3c(c(O)c1C2=O)C[C@@](O)(C(=O)CO)C[C@@H]3O[C@H]1C[C@H](N)[C@@H](O)[C@H](C)O1,914 nM (active)
12,Fc1ccc(CNc2ncnc3ccc(F)cc23)cc1,inactive
13,Nc1ccccc1NC(=O)c1ccc(CNc2nccc(-c3cccnc3)n2)cc1,3240 nM (active)
14,Nc1nc(Nc2ccc(S(N)(=O)=O)cc2)nn1C(=O)c1c(F)cccc1F,2050 nM (active)
15,CC(C)CC(=O)Nc1n[nH]c2c1CN(C(=O)C1CCN(C)CC1)C2(C)C,230 nM (active)
16,COc1cccc2c1C(=O)c1c(O)c3c(c(O)c1C2=O)C[C@@](O)(/C(CO)=N/NC(=O)CCCCCN1C(=O)C=CC1=O)C[C@@H]3O[C@H]1C[C@H](N)[C@H](O)[C@H](C)O1,1020 nM (active)
17,CCNC(=O)c1noc(-c2cc(C(C)C)c(O)cc2O)c1-c1ccc(CN2CCOCC2)cc1,inactive
18,C=C1C(=O)O[C@H]2C[C@H](C)C(/C=C/C(C)=O)=CC[C@H]12,5760 nM (active)
